Test results published in PubChem BioAssay AID493168 (National Center for Advancing Translational Sciences (NCATS), 2011).
Inconclusive results are not listed. Values without a mark were called inactive. Activity calls are given as the source filed them. The call rests on the fitted dose curve; in most records, active means well fitted inhibition curve with a large enough effect; inconclusive means small, poorly fitted or top-dose-only effect, or effect the other way; inactive means flat fitted curve, though single readings scatter.

Target: Ubiquitin carboxyl-terminal hydrolase 2 (Homo sapiens) (UniProt O75604)
Sequence (O75604 whole entry, looked up): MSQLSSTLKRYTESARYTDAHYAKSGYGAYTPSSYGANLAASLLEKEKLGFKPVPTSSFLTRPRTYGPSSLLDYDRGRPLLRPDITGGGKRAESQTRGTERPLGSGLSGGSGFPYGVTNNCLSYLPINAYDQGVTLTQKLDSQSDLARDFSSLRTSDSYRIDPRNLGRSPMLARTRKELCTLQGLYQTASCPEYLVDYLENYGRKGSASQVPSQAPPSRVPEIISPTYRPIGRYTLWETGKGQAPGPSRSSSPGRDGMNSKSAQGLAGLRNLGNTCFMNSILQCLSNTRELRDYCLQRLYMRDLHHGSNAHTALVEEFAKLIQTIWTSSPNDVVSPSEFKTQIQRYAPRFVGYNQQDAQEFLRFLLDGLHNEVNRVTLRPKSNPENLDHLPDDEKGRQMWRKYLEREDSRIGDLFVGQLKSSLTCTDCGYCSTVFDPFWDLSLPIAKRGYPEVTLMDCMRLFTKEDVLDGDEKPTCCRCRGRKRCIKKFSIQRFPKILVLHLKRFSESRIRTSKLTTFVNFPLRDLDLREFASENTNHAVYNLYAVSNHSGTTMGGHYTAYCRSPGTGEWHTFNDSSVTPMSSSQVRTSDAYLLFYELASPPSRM
Assay: Confirmation Assay for Inhibitors of Ubiquitin-specific Protease USP2a Using CHOP2 as the Reporter; further: nearly all actives have a fitted effect of over 55% in size;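 on activity change, negative = inhibition: plate controls were DMSO wells for no effect and full inhibition by NEM control for full effect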
Conditions: USP2 core, Ub-CHOP2 coupled reporter fluorescence; series mostly up to 38.3 µM; activity change, negative = inhibition: at the top concentration
Description: NIH Molecular Libraries Probe Centers Network [MLPCN] NIH Chemical Genomics Center [NCGC] MLSCN Grant: XO1-MH079852-01 PI Name: Nicholson, Ben. Progenra Inc, Malvern, PA NCGC Assay Overview: Homeostasis of cellular proteins is maintained through a combination of synthesis and degradation. The pathway that accounts for the majority of protein degradation is the ubiquitin-proteasomal pathway. Ubiquitin (Ub) is highly conserved in all cells and the generation of a multi-Ub chain typically targets proteins for degradation by the proteasome. However, ubiquitination is highly reversible and dynamic. Deubiquitination, the reverse process, is catalyzed through the action of enzymes referred to as isopeptidases or deubiquitinating enzymes (DUBs). This group of enzymes is collectively responsible for maintaining adequate pools of free ubiquitin and regulating the ubiquitination status of cellular proteins. The class of DUBs referred to as the ubiquitin-specific proteases (USP) family functions endoproteolytically to cleave Ub chains from a wide range of protein substrates. USP2a deubiquitinates fatty acid synthase (FASN) which has recently been identified as an emerging oncology target. To identify inhibitors of USP2a a cell-free assay was employed. […] The reporter enzyme chosen is an […] called CHOP2, which is activated when the Ub is cleaved by USP2. The free and now activated reporter can subsequently act on its reporter substrate. Thus, this coupled assay gives a fluorescent read-out at excitation/emission wavelengths of 485/531. The assay was developed by Progenra, Inc. and has been licensed for sale by LifeSensors, Inc. as Ub-CHOP2-Reporter-Kit (#PR1101).
NCGC Assay Protocol Summary: The assay buffer, prepared fresh at the day of the assay, contains 20mM Tris-HCl pH 8.0, 2mM CaCl2, 2mM beta-Mercaptoethanol, 0.05% CHAPS. 3ul of 20nM (10nM final) USP2 core, which is stored on ice, is dispensed into a medium-binding black solid Kalypsys 1,536 well plate using the Kalypsys dispenser. The assay plate is then pinned with 23nL compound with the Kalypsys pintool in columns 5-48. The controls are pinned as follows: column 1 two-fold dilutions of 2M NEM in duplicate; column 2 2M NEM (final concentration 38.2mM); column 3&4 DMSO. The assay plate is incubated at RT for 30min. Subsequently, 1.5uL of 100nM (25nM final) Ub-CHOP2 and 1.5uL of 100nM (25nM final) Reporter Substrate (both stored on ice and protected from light) were dispensed into the plate using the Kalypsys dispenser. Plates were read after 60min RT incubation on a ViewLux (Perkin Elmer) plate reader using the following wavelengths Ex 485nm /Em 531nm. Data were normalized to the to AC100 inhibition (NEM). Concentration-response curves were fitted to the normalized data and the concentration-response curves were then classified based on curve quality (r2), response magnitude and degree of measured activity. The time zero reading was used to flag fluorescence artifacts. Keywords: ubiquitination, deubiquitination, proteases, profluorescent, MLSMR, MLPCN, NIH Roadmap, qHTS, NCGC
Potency means the concentration at half of the fitted maximal effect.

First: Cc1ccc2nc(NCCCNC(=O)c3cnccn3)c(C#N)cc2c1
Second: Cc1cc(C)c(NC(=O)C[N+](C)(C)CC(O)COc2cccc3ccccc23)c(C)c1 (stereo not given)
The “activity change, negative = inhibition” value of the first is higher: 2.19% for the first, 0.237% for the second.

First: C=C(C)COc1ccc(-c2[nH]ncc2Oc2ccccc2OCC)c(O)c1
Second: CCOc1ccc(Cn2nnc(C(=O)NCc3ccccc3)c2N)cc1
The “activity change, negative = inhibition” value of the first is higher: 0.628% for the first, -2.45% for the second.

Going from `CC1CCCC(N2CCN(C(=O)c3cccc(F)c3)CC2)C1` (stereo not given) to `O=C(CN1CCOCC1)Nc1ccc(C2CCCCC2)cc1`, the “activity change, negative = inhibition” value falls from -0.437% to -3.53%.

Compared with `COc1ccc(-c2[nH]ncc2/C=C(/C#N)C(=O)NC2CCCCC2)cc1`, `COc1ccc(CC(NC(C)=O)C(=O)NC2CCN(c3nc(C)cc(C)c3C#N)CC2)c(OC)c1` (stereo not given) is lower in “activity change, negative = inhibition” value: 5.96% for the first, -0.456% for the second.

First: Cc1sc2nc(CN3CCN(c4ccc(O)cc4)CC3)[nH]c(=O)c2c1C
Second: O=[N+]([O-])c1c(NCCO)cc(N2CCN(Cc3ccc4c(c3)OCO4)CC2)c2nonc12
The “activity change, negative = inhibition” value of the first is lower: -4.34% for the first, 0.18% for the second.

First: CCOC(=O)c1c(-c2ccc(C)o2)csc1NC(=O)COC(=O)c1ccc(NC(N)=O)cc1
Second: CCOC(=O)Nc1ccc(S(=O)(=O)Nc2cc(C)nc(C)n2)cc1
The “activity change, negative = inhibition” value of the first is lower: -4.42% for the first, 1.06% for the second.

Going from `C=C(CCC(=O)c1ccccc1)C(=O)c1ccccc1` to `CCOC(=O)COc1c(OC)cc(Cl)cc1C1Nc2ccccc2C(=O)N1c1ccccc1` (stereo not given), the “activity change, negative = inhibition” value rises from -11.2% to 2.24%.

Compared with `COc1ccccc1C1NC(c2ccccc2OC)C(C)C(=O)C1C` (stereo not given), `COc1ccc(-n2c(=S)[nH]c3cc(C(=O)NCc4ccc(F)cc4)ccc3c2=O)c(OC)c1` is lower in “activity change, negative = inhibition” value: 1.67% for the first, -2.17% for the second.

Going from `N#CCc1ccc(NC(=O)/C=C/c2ccc([N+](=O)[O-])o2)cc1` to `O=C(NC(=S)N1CCCc2ccccc21)c1ccc([N+](=O)[O-])cc1`, the “activity change, negative = inhibition” value rises from -10.8% to -6.36%.

First: C=CCn1c(Br)nc2c1c(=O)n(C)c(=O)n2C
Second: Cc1ccc(NC(=O)Cn2nc(C)c3ccccc3c2=O)cc1F
The “activity change, negative = inhibition” value of the first is lower: -3.17% for the first, 0.67% for the second.

Going from `Cc1ccc(C(C)C)c(OCc2nn(CC(=O)c3ccc(OC(F)F)cc3)c3[n+]2CCCCC3)c1` to `CCOC(=O)Cn1c(=O)oc2cc(S(=O)(=O)Nc3cc(Cl)ccc3OC)ccc21`, the “activity change, negative = inhibition” value rises from -5.42% to 3.99%.

Going from `Cc1n[nH]c(C)c1S(=O)(=O)N1CCCC(C(=O)NC2CCCc3ccccc32)C1` (stereo not given) to `COCCn1c(SCC(=O)Nc2cc(C)on2)nnc1-c1ccccc1`, the “activity change, negative = inhibition” value rises from -2.73% to 1.16%.

First: CCOC(=O)Nc1nnc(CCc2ccccc2)s1
Second: O=C(CCSCc1ccc(Cl)cc1)NCCc1ccccc1
The “activity change, negative = inhibition” value of the first is higher: -0.956% for the first, -2.88% for the second.

Going from `CCCc1cc(=O)oc2cc(C)c(CN3CCCC3)c(O)c12` to `CCc1cc2c(=O)c(-n3cnc4ccccc43)coc2cc1O`, the “activity change, negative = inhibition” value rises from -1.5% to -1.46%.

Going from `COc1cc(/C=C/[N+](=O)[O-])ccc1OCc1cccc(C(=O)O)c1` to `COc1ccc(S(=O)(=O)NCCSCc2ccco2)cc1OC`, the “activity change, negative = inhibition” value falls from -1.64% to -14.5%.

Compared with `COc1ccc(N(C(=O)C(C)C)S(=O)(=O)c2ccc(Cl)cc2)cc1`, `O=C(Nc1ccc(Nc2ccncc2)cc1)c1ccc(Nc2ccnc3ccc([N+](=O)[O-])cc23)cc1[N+](=O)[O-]` is lower in “activity change, negative = inhibition” value: 0.439% for the first, -16.8% for the second.

In the case of `c1ccc(CN2CCN(CCOCCOc3cccc4ccccc34)CC2)cc1`, the “activity change, negative = inhibition” value is reported as -13.4%.

With `O=C(Nc1cccc(-c2nn[nH]n2)c1)c1ccc(Br)s1` the Potency was 5.21 µM (active).
For `NC1=NC(=O)/C(=C/c2cccc(-c3ccc(S(N)(=O)=O)cc3)c2)S1`, the Potency was 9.27 µM (active).
`O=C(Nc1ccc(Nc2ccncc2)cc1)c1ccc(Nc2ccnc3ccc([N+](=O)[O-])cc23)cc1` was tested, and the Potency was 7.36 µM (active).
For `CCCCCCCCCCCCCCCC[N+](C)(C)CCN(Cc1ccc(OC)cc1)c1ncccn1`, the Potency was 11.7 µM (active).
In the case of `O=C(Nc1ccncc1)c1ccc(S(=O)(=O)Nc2ccccc2)cc1`, the Potency is reported as 14.7 µM (active).
`C#CCOCCOCCOCCNc1nc(N2CCN(C(=O)CCCCCCCCCCNC(=O)[C@@H](CCC(=O)O)n3cc(CCCCCN)nn3)CC2)nc(N2CCN(C(=O)CCCCCCCCCCNC(=O)[C@H](CCCCN)n3cc(C[C@@H](C)CC)nn3)CC2)n1` was tested, and the Potency was 5.21 µM (active).
With `CC(C)c1ccc(Nc2nnc(SCC(=O)c3nnc(-c4ccccc4)o3)s2)cc1` the Potency was 6.56 µM (active).
